Active and inactive are the calls of the source.
What was measured:
[1] = test system: PRMT1 (protein arginine N-methyltransferase 1); experiment: PRMT1 binders on small-molecule microarrays, primary screen, biochemical, small-molecule microarray, 635 nm fluorescence (AID 1088); details: small-molecule microarray binding, higher = more signal;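 also: binding of Prmt1 protein to compounds spotted on small-molecule microarray slides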
[2] = yeast growth modulation, basal conditions, primary screen, YJM789 clinical isolate, OD600, 24 h (AID 1089);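 also: growth of clinical yeast isolate S. cerevisiae YJM 789 seeded 1000 cells per well; test concentration not given here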; details: S. cerevisiae YJM789 growth, higher = more signal, called active from +8 up or from −8 down
[3] = fission yeast growth modulation, primary screen, strain 972, OD600, 24 h, no modulator (AID 1090);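 also: basal condition with compound alone and no growth modifier present; test concentration not given here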; details: S. pombe 972 growth, higher = more signal, called active from +8 up or from −8 down
[4] = S. cerevisiae growth modulation with rapamycin, primary screen, strain BY4716, OD600, 96 h (AID 1091); details: higher = more signal, called active from +8 up or from −8 down; also: test concentration not given here
[5] = target: Torsin-1A-interacting protein 2 (Homo sapiens) (UniProt Q8NFQ8); experiment: LULL1 binders on small-molecule microarray, primary screen, cell lysate, human LULL1 lysate, 635/667 nm fluorescence (AID 1092); details: hLULL1 lysate binding, 635 nm fluorescence, higher = more signal;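 also: probe is lysate of COS7 cells overexpressing human LULL1; score merges per-feature 667 nm fluorescence with signal-to-noise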
Sequence of Torsin-1A-interacting protein 2 (Homo sapiens) (Q8NFQ8 whole entry, looked up): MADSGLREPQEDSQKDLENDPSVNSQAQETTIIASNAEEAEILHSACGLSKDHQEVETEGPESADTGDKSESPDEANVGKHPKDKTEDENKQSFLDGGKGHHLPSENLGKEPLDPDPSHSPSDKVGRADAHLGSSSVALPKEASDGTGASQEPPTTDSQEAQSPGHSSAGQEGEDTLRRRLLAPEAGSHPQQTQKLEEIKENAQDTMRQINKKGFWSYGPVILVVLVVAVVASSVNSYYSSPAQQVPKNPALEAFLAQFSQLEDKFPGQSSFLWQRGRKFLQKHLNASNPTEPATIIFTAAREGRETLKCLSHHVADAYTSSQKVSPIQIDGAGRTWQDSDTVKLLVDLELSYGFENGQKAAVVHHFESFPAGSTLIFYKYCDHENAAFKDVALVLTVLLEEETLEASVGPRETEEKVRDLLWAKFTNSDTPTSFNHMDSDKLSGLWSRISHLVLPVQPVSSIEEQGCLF

[6] = E. coli growth modulation, two-sided OD650, primary screen, E. coli filamentation project, strain DRC41, 24 h (AID 1093); details: OD650, 24 h, higher = more signal, called active from +8 up or from −8 down;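 also: MC1000 strain lacking acrAB efflux and sulA so SOS filamentation is blocked; test concentration not given here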
[7] = small-molecule microarray binders of probe aLefty2, primary screen, biochemical, biotinylated probe, 635/667 nm fluorescence (AID 1094); details: higher = more signal;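 also: score merges spot fluorescence near 667 nm with spot signal-to-noise ratio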
[8] = test system: Noggin (protein binding on small-molecule microarray); experiment: Noggin binders on small-molecule microarray, primary screen, biochemical, 635/667 nm fluorescence (AID 1095); details: 635 nm fluorescence, higher = more signal;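 also: score merges 667 nm feature fluorescence with signal to noise over triplicate slides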
[9] = target: Neurogenic locus notch homolog protein 3 (Homo sapiens) (UniProt Q9UM47); experiment: NOTCH3 binders on small-molecule microarray, primary screen, biochemical, 635/667 nm fluorescence (AID 1096); details: NOTCH3 binding, 635 nm fluorescence, higher = more signal
Sequence of Neurogenic locus notch homolog protein 3 (Homo sapiens) (Q9UM47 whole entry, looked up): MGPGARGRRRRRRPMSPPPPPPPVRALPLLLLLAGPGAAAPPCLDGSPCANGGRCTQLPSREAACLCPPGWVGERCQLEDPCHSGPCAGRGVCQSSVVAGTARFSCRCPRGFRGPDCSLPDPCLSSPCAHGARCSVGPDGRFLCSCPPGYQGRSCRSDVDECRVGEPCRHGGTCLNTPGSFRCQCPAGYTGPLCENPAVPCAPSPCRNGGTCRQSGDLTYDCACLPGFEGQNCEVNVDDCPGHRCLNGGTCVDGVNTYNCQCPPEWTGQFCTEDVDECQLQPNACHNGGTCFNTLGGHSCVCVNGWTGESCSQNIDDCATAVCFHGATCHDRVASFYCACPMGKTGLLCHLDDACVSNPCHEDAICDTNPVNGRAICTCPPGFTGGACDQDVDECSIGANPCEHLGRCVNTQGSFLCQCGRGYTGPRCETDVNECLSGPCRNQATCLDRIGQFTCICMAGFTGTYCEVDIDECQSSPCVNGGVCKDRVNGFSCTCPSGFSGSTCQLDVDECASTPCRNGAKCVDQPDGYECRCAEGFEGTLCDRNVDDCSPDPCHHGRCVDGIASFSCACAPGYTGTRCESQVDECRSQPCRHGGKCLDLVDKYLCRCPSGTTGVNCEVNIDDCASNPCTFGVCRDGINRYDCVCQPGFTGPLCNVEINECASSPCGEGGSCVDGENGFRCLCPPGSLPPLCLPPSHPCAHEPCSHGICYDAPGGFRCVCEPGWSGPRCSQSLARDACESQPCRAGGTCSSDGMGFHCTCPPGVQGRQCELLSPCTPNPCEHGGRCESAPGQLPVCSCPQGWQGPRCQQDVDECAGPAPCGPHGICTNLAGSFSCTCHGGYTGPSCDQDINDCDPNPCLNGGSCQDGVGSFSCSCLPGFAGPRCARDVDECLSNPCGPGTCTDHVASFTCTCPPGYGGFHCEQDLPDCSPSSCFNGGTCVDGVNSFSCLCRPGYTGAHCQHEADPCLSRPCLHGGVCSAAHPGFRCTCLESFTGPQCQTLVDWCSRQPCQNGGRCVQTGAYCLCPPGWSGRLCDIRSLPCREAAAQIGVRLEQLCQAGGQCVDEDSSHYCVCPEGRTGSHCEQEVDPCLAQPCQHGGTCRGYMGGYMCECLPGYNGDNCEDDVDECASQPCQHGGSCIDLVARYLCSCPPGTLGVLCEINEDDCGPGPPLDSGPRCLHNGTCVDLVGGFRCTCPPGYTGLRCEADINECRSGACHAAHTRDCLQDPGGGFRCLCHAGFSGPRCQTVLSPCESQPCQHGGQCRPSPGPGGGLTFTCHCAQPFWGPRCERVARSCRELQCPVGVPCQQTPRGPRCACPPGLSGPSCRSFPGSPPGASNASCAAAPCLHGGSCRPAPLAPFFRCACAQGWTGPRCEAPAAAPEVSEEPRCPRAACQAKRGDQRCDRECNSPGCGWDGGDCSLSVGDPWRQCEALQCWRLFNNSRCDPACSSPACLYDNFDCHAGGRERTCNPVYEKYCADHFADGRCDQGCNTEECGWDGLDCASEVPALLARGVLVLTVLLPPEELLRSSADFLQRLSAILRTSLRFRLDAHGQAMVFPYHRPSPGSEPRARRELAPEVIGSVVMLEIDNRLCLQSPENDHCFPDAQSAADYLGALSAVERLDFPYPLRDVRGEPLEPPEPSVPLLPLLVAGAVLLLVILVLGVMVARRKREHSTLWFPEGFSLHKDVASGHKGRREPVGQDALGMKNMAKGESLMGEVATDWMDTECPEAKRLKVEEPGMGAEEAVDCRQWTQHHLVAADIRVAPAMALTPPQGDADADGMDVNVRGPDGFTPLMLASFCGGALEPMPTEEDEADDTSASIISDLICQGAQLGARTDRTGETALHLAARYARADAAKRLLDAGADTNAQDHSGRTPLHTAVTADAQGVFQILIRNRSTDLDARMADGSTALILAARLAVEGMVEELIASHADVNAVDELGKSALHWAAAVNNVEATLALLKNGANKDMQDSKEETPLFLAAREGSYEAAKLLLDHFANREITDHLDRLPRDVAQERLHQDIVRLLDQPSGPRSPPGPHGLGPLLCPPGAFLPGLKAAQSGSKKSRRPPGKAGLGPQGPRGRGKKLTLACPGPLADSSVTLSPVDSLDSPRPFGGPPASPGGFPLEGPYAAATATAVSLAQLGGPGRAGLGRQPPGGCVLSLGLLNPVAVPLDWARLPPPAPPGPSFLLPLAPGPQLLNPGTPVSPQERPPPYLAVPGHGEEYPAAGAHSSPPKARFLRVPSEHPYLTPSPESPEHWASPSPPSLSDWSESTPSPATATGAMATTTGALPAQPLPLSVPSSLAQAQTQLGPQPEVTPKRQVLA

[10] = small-molecule microarray binders of probe aEGFR, primary screen, biochemical, biotinylated probe, 635/667 nm fluorescence (AID 1097); details: higher = more signal;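 also: probe is a biotinylated anti-EGFR antibody binding compounds printed on slides; score combines fluorescence near 667 nm and signal to noise of each spot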
[11] = test system: Plasmodium falciparum Sir2 (PF13_0152, Sir2A); experiment: pfSir2 binders on small-molecule microarrays, primary screen, biochemical, small-molecule microarray, 635 nm fluorescence (AID 1098); details: small-molecule microarray binding, fluorescence 635 nm; higher = more signal;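 also: score merges spot fluorescence intensity with its signal-to-noise ratio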
[12] = small-molecule microarray binders of probe aDKK1, primary screen, biochemical, biotinylated probe, 635/667 nm fluorescence (AID 1099); details: higher = more signal;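 also: score merges 667nm spot fluorescence with signal to noise across triplicate slides; reference of the scale not given here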
[13] = small-molecule microarray binders of probe aCHRDL2, primary screen, biochemical, biotinylated probe, 635/667 nm fluorescence (AID 1100); details: higher = more signal
[14] = splicing luciferase reporter signal modulators, primary screen, spliceosome inhibition project, cell-based, HEK293, splice +/- reporter (AID 1101); details: luminescence, 24 h, higher = more signal, called active from +8 up or from −8 down;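 also: HEK293 cells carrying a splicing-competent luciferase reporter gene; test concentration not given here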
[15] = target: Fibroblast growth factor 10 (Homo sapiens) (UniProt O15520); experiment: FGF10 binders on small-molecule microarrays, primary screen, biochemical, small-molecule microarray, 635 nm fluorescence (AID 1102); details: FGF10 binding, fluorescence 635 nm, higher = more signal
Sequence of Fibroblast growth factor 10 (Homo sapiens) (O15520 whole entry, looked up): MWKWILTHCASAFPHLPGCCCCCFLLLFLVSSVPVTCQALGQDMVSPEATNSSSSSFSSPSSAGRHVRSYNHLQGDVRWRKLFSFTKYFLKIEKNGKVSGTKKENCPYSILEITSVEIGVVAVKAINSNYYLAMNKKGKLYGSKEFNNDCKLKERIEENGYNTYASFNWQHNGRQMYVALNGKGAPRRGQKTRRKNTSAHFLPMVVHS

[16] = test system: glycogen synthase kinase-3 (GSK3A per assay name; protocol says GSK3B); experiment: GSK3 binders on small-molecule microarrays, primary screen, biochemical, small-molecule microarray, 635 nm fluorescence, GSK3A (AID 1103); details: small-molecule microarray binding, fluorescence 635 nm; higher = more signal; also: the record names both GSK3A and GSK3B
[17] = target: Epidermal growth factor receptor (Homo sapiens) (UniProt P00533); experiment: EGFR binders on small-molecule microarrays, primary screen, biochemical, small-molecule microarray, 635 nm fluorescence (AID 1104); details: EGFR binding, higher = more signal;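 also: score merges 667 nm emission intensity with spot signal to noise over triplicate slides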
Sequence of Epidermal growth factor receptor (Homo sapiens) (P00533 whole entry, looked up): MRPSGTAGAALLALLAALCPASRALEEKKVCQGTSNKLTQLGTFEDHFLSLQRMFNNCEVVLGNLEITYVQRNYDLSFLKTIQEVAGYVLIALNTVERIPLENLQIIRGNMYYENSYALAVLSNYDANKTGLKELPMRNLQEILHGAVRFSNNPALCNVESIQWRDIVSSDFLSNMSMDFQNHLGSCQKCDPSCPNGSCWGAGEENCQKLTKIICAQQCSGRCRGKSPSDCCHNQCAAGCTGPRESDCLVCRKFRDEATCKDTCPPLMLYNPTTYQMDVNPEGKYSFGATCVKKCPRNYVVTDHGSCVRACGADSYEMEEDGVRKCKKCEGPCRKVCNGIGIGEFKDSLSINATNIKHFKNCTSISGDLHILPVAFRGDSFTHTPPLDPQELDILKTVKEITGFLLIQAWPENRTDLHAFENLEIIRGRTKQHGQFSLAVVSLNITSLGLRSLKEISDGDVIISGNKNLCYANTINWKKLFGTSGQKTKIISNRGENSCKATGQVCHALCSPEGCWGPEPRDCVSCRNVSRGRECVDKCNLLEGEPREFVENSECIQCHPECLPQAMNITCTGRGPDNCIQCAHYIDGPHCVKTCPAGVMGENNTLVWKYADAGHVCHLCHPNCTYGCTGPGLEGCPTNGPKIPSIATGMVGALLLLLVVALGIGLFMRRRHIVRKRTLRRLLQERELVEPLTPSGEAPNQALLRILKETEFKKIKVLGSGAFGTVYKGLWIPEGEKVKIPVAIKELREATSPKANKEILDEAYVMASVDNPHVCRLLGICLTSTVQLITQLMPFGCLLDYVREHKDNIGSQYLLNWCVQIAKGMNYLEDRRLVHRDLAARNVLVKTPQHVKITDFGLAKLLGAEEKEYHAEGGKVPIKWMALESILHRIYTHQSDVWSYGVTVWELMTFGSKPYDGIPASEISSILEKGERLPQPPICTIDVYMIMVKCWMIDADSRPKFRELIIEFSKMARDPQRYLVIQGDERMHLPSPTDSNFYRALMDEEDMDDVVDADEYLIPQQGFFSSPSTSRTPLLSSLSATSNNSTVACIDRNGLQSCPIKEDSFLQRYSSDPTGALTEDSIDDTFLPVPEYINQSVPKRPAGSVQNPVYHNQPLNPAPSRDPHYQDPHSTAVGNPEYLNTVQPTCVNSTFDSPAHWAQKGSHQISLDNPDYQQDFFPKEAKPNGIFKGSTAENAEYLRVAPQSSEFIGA

[18] = target: Follistatin-related protein 3 (Homo sapiens) (UniProt O95633); experiment: FSTL3 binders on small-molecule microarrays, primary screen, biochemical, small-molecule microarray, 635 nm fluorescence (AID 1105); details: FSTL3 binding, higher = more signal;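 also: score merges emission near 667 nm and signal to noise per printed spot across three slides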
Sequence of Follistatin-related protein 3 (Homo sapiens) (O95633 whole entry, looked up): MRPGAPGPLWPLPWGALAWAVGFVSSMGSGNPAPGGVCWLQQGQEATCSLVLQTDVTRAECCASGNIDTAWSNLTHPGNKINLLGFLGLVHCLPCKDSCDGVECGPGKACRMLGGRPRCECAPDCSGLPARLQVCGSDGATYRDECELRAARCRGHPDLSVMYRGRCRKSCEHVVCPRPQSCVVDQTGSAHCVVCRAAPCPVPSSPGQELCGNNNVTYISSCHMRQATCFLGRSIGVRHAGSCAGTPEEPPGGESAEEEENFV

[19] = target: Dickkopf-related protein 1 (Homo sapiens) (UniProt O94907); experiment: DKK1 binders on small-molecule microarrays, primary screen, biochemical, small-molecule microarray, 635 nm fluorescence scan (AID 1106); details: DKK1 binding, higher = more signal;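 also: score merges emission near 667 nm with signal to noise over three replicate slides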
Sequence of Dickkopf-related protein 1 (Homo sapiens) (O94907 whole entry, looked up): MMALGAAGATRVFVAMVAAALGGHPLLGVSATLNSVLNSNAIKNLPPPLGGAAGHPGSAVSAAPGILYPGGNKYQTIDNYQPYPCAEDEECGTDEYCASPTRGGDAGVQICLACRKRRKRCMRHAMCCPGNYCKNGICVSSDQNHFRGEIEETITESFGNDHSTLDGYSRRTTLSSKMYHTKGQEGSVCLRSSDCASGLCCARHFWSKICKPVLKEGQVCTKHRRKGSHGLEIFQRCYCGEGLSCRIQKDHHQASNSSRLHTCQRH

[20] = test system: Inhibin beta A chain (activin A); experiment: INHBA (activin A) binders on microarrays, primary screen, biochemical, small-molecule microarray, 635 nm fluorescence scan (AID 1107); details: small-molecule microarray binding, higher = more signal;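 also: mouse activin A protein probed at 4.33 µg/mL on printed slides; score merges bound-protein fluorescence near 667 nm with spot signal-to-noise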

SMILES	composite z-score [1]	z-score [2]	z-score [3]	z-score [4]	composite z-score [5]	z-score [6]	composite z-score [7]	composite z-score [8]	composite z-score [9]	composite z-score [10]	composite z-score [11]	composite z-score [12]	composite z-score [13]	z-score [14]	composite z-score [15]	composite z-score [16]	composite z-score [17]	composite z-score [18]	composite z-score [19]	composite z-score [20]
NCCCCCNC(=O)[C@@H]1C[C@@H]2C(=O)N[C@@H](Cc3ccccc3)C(=O)N2[C@@H]1c1cccc(OCCO)c1	0.715	0.653 (inactive)	-0.175 (inactive)	0.68 (inactive)	1.8	-0.47 (inactive)	-0.0075	0.363	-0.448	-0.218	1.14	0.53	0.359	-0.0581 (inactive)	0.519	0.232	-0.235	-0.374	0.378	0.619
CC(=O)NCCCC[C@@H]1NC(=O)[C@@H]2C[C@H](C(=O)NCCCCN(C)C)[C@H](c3cccc(OCCO)c3)N2C1=O	0.558	-0.546 (inactive)	0.595 (inactive)	-0.789 (inactive)	1.51	0.187 (inactive)	-0.0124	-0.104	0.465	-0.127	1.4	-0.0978	0.529	0.805 (inactive)	0.556	0.117	-0.12	0.227	0.0332	-0.609
CC(CO)N1C(=O)[C@@H]2C3C(=O)OCCC/C=C\[C@H]3OC23C=CCN(c2ccc4ccccc4c2)C(=O)[C@@H]13 (stereo not given in full)	0.0691	-0.531 (inactive)	-0.743 (inactive)	-0.0295 (inactive)	-0.504	0.0095 (inactive)	-0.0516	-0.871	-0.341	-0.18	0.0726	-0.146	0.128	-0.317 (inactive)	-1.01	-0.974	-1.04	-0.718	-1.17	-0.107
COc1ccc(COC2OC[C@]3(C)[C@H]4C5=C(CN3C(=O)OC(C)(C)C)[C@H](C)C(CO)C(CO)C5CC[C@@H]24)cc1 (stereo not given in full)	0.482	0.677 (inactive)	0.805 (inactive)	0.502 (inactive)	3.27	-1.76 (inactive)	0.341	0.277	1.06	0.0699	1	1.06	0.983	-0.807 (inactive)	0.755	1.3	-0.452	1.07	-0.432	0.797
C=CCOC(=O)[C@H]1[C@@H]2C(=O)O[C@@H](c3ccccc3)[C@@H](c3ccccc3)N2[C@@H](c2ccc(OCCOC(=O)[C@H]3C[C@H]4C(=O)N5CCC[C@H]5C(=O)N4[C@H]3c3ccc(O)cc3)cc2)[C@]12C(=O)Nc1ccccc12	1.54	1.31 (inactive)	0.998 (inactive)	3.27 (inactive)	3.03	-0.92 (inactive)	0.0292	0.744	0.938	0.127	1.54	-0.202	0.106	0.994 (inactive)	1.47	1.36	0.999	1.39	1.81	0.39
CCOC(=O)C[C@H]1[C@H](OC(=O)c2cc3ccccc3oc2=O)[C@@H](NC(=O)C2CCCCC2)c2cc(OCCCO)ccc2N1C(=O)c1ccccc1	0.633	-0.415 (inactive)	-0.894 (inactive)	-0.0843 (inactive)	1.45	2.03 (inactive)	-0.0668	0.844	0.615	0.25	0.784	-0.23	-0.377	-1.45 (inactive)	0.995	0.692	0.593	0.708	0.5	0.707
C=CCC(OC(C)=O)[C@@H]1[C@@H](N(Cc2cccc3ccccc23)C(=O)c2ccc(-c3ccccc3)cc2)c2cc(OCCCO)ccc2N1C(=O)Cc1ccc(OC)cc1 (stereo not given in full)	0.341	-0.715 (inactive)	-0.445 (inactive)	-1.03 (inactive)	0.792	0.457 (inactive)	-0.0491	0.0231	0.0343	-0.0415	0.283	-0.0675	0.0188	-1.08 (inactive)	0.168	0.0341	0.23	0.431	0.0533	0.884
COCCCN1C(=O)[C@@]2(Cc3ccccc31)c1ccccc1C(=O)N(Cc1ccccc1C(F)(F)F)[C@H]2c1ccc(CO)cc1	0.979	1.19 (inactive)	0.339 (inactive)	-1.41 (inactive)	2.51	-0.253 (inactive)	-0.143	0.992	0.627	-0.121	1.13	-0.106	-0.563	0.498 (inactive)	0.94	0.561	0.12	0.919	0.756	0.915
CC(=O)n1cc(C(O)C2C=CC3C(=O)N(C)C(=O)C3N2Nc2ccccc2)c2ccccc21 (stereo not given)	1.05	-0.0186 (inactive)	1.4 (inactive)	1.05 (inactive)	3.18	-0.77 (inactive)	0.347	0.606	1.12	-0.0644	0.511	0.906	1.18	1.45 (inactive)	1.17	0.292	1.27	1.4	1.02	1.79
COCCOC(=O)N1C(=O)[C@@]2(c3cc(C#Cc4ccc(OC)cc4)ccc31)[C@H](c1ccc(O)cc1)N1[C@H](c3ccccc3)[C@H](c3ccccc3)OC(=O)[C@H]1[C@@H]2C(=O)NC[C@H](O)c1ccccc1	1.54	1.5 (inactive)	0.217 (inactive)	2.82 (inactive)	2.16	0.873 (inactive)	-0.09	1.48	1.08	0.0209	1.47	-0.0755	-0.378	-1.68 (inactive)	1.42	1.31	0.769	1.4	0.811	0.113
CCC(CC)C(O)C1C=CC2C(=O)N(C)C(=O)C2N1Nc1ccccc1 (stereo not given)	1.02	-0.0298 (inactive)	-0.575 (inactive)	0.0024 (inactive)	3.07	0.103 (inactive)	-0.0321	-0.0929	1.06	-0.0828	0.695	0.332	0.9	0.464 (inactive)	0.603	0.499	0.0611	0.698	0.371	0.867
Cc1ccc(S[C@]2(C(=O)NCCN3CCOCC3)CC(=O)N(Cc3ccccc3)[C@@H]2c2ccc(CO)cc2I)cc1	0.01	-0.605 (inactive)	-3 (inactive)	0.576 (inactive)	2.07	-1.17 (inactive)	0.0769	-1.57	-0.791	-0.378	1.41	0.361	1.11	-1.88 (inactive)	-1.61	-1.12	-1.72	-1.24	-1.51	0.476
C=C/C=C/[C@H]1C(=C)CN([C@@H](Cc2ccccc2)C(=O)OC)[C@@H]1[C@H](O)Cc1ccccc1	-0.473	-0.15 (inactive)	-1.35 (inactive)	-0.557 (inactive)	0.428	0.311 (inactive)	-0.149	-0.219	-0.0424	-0.316	-0.181	-0.167	0.44	1.04 (inactive)	-0.557	-0.546	-1.23	-0.542	-0.306	0.97
O=C1OCCC/C=C\[C@H]2OC34C=CCN(Cn5nnc6ccccc65)C(=O)[C@H]3N(CCCCCCO)C(=O)[C@@H]4C12 (stereo not given in full)	0.827	-3.24 (inactive)	-0.0541 (inactive)	-1.28 (inactive)	3.5	2.87 (inactive)	-0.181	-0.272	-0.269	-0.224	1.53	-0.234	0.489	-1.57 (inactive)	-1.41	-0.662	-0.636	-0.321	-0.774	1.12
COc1ccc([Si](C)(C)[C@@H]2[C@@H](CCO)O[C@]3(C(=O)N(Cc4ccc(N5C(=O)COc6ccccc65)cc4)c4ccccc43)[C@H]2C)cc1	1.5	3.6 (inactive)	-0.0953 (inactive)	35.7 (active)	2.44	0.49 (inactive)	-0.0375	1.17	0.767	0.0192	1.31	0.146	0.147	-1.68 (inactive)	0.808	0.522	0.334	0.469	0.129	0.678
[N-]=[N+]=Nc1ccccc1C[C@]1(C(N)=O)N=C(c2ccc(OCCCO)cc2)O[C@H]1c1ccccc1	0.203	0.515 (inactive)	0.248 (inactive)	0.143 (inactive)	3.19	0.104 (inactive)	-0.0893	-0.194	0.444	-0.115	1.13	0.0609	0.875	0.297 (inactive)	0.181	0.532	-1.44	-0.255	-0.748	0.511
COc1ccc([Si](C)(C)[C@H]2[C@H](CC(=O)N3Cc4ccccc4C[C@H]3CO)O[C@@]3(C(=O)N(Cc4ccc(N5CCC5=O)cc4)c4ccccc43)[C@@H]2C)cc1	1.54	-1.57 (inactive)	0.52 (inactive)	0.98 (inactive)	2.6	1.65 (inactive)	0.148	1.57	1.14	0.0321	1.21	-0.283	0.51	-0.315 (inactive)	1.15	0.972	1.11	1.44	1	1.28
COC(=O)[C@@]1(Cc2ccc(F)cc2)[C@H]2c3cc(C(=O)N(C)C)n(Cc4nc5ccccc5[nH]4)c3C[C@H]2CN1C(=O)c1ccccc1	0.173	0.37 (inactive)	0.821 (inactive)	-0.444 (inactive)	3.36	-0.373 (inactive)	0.341	-0.138	1.08	0.191	1.62	0.69	0.969	-1.62 (inactive)	0.63	-0.136	0.314	0.296	-0.419	0.538
